EBV LMP1 NFkB = EBV LMP1-driven NF-kappaB luciferase reporter inhibitors, primary screen, cell-based, luminescence, single point; inhibition, % at 12.5 µM; LMP1-induced NF-kappaB luciferase reporter cells; 350,000 tested, 0.69% active; in the data active = inhibition above about 41%; inconclusive = no clear call, values can overlap the other calls;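 also: 0% = neutral control wells and 100% = reference inhibitor control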
TWEAK-Fn14 inh = inhibitors of TWEAK-Fn14 signaling, primary screen, luciferase reporter cells, uHTS; TWEAK-stimulated Fn14 reporter cells, luciferase luminescence, 8 h; inhibition, % at 10 µM; 360,000 tested, 2% active; AID 1159606, 2016; in the data active = inhibition above about 50%
LGR2 antag = inhibitors of bursicon-induced LGR2 CRE-luciferase signal, primary screen, cell-based, HEK293, CRE-luciferase reporter, bursicon stimulation; bursicon-stimulated, 4 h; inhibition, % at 9.99 µM; 380,000 tested, 0.35% active; AID 720647, 2013;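 active = drop in luminescence signal, shown as inhibition above about 50% in the replicate tests, limit read from the data, passing the limit was not always enough; inconclusive = probably only some replicates passing the limit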;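 also: agonist challenge used bursicon conditioned medium at about half maximal strength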
PAX8 inh HTS = inhibitors of PAX8-driven TPO luciferase reporter, primary screen, RMG-I cells, single concentration | SteadyGlo, 24 h | inhibition, % at 12.6 µM | 360,000 tested, 1.2% active;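 active = mean replicate inhibition at least 60% with every replicate also reaching 60%; inconclusive = only one of the two criteria is met; inactive = mean below 60% and not all replicates reaching 60%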;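 also: luciferase light reporting Pax8 driven TPO promoter activity; plate controls were median of neutral control wells for no effect and mitoxantrone controls for full effect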
TROY signal inh = inhibitors of TROY-driven NF-kB signaling, primary screen, Q293 LMP1-TROYcd cells, NF-kB luciferase, uHTS | 360,000 tested, 0.98% active | inhibition, % at 10 µM | Q293 LMP1-TROYcd NF-kB luciferase reporter, 4 h;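 active = compounds whose plate-normalised and pattern-corrected inhibition of the luciferase reporter signal at the single screening dose is 50% or more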
EWS-Fli inh = EWS/Fli-driven NR0B1 reporter inhibitors, primary screen, A673 cells, NR0B1 luciferase, luminescence, MLPCN library. viability-normalised. inhibition, % at 12.6 µM. 350,000 tested, 0.67% active. AID 651661, 2012;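 active = mean inhibition of at least 50% after viability correction, with every replicate also passing that limit; inconclusive = mean reaches 50% but only one of two replicates passes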;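 also: firefly luciferase signal divided by Alamar Blue viability fluorescence both relative to DMSO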
Active calls of the source: *. Only some compounds are listed: those with a hit (about 3.2% of all), similar ones and a draw of the others.

What do the screens show for `Cn1cnc(S(=O)(=O)N2CC[C@@H]3[C@@H](CO)Nc4ccc(-c5ccccc5F)cc4[C@@H]32)c1`?
LGR2 antag: -16; PAX8 inh HTS: -11; EWS-Fli inh: 10

What do the screens show for `COc1cccc(C(=O)Nc2ccc3c(c2)OC[C@@H](C)N(CC2CC2)C[C@@H](C)[C@@H](OC)CN(C)C3=O)c1`?
LGR2 antag: -13; EWS-Fli inh: 0

What do the screens show for `COc1cccc(NC(=O)Cn2cc(C=O)c3ccccc32)c1`?
EBV LMP1 NFkB: -1; TWEAK-Fn14 inh: 18; LGR2 antag: 14; PAX8 inh HTS: 11; TROY signal inh: 11; EWS-Fli inh: 6

Results for O=C(Cn1cnc2c(NCc3ccccc3)ncnc21)NCc1ccccc1 ?
EBV LMP1 NFkB: -9; TWEAK-Fn14 inh: 30; LGR2 antag: 7; PAX8 inh HTS: 18; TROY signal inh: 20; EWS-Fli inh: 56*

Results for C=CCNC(=O)[C@@H]1[C@H]2C(=O)O[C@H](c3ccccc3)[C@H](c3ccccc3)N2[C@H](c2ccccc2OCCO)[C@@]12C(=O)N(C(=O)OCCOC)c1ccccc12 ?
PAX8 inh HTS: 87*; EWS-Fli inh: 7

What do the screens show for `CCCNC(=O)N1C[C@H](C)[C@H](OC)CN(C)C(=O)c2ccc(NC(=O)CC)cc2OC[C@H]1C`?
LGR2 antag: -4; PAX8 inh HTS: -12; EWS-Fli inh: -8

How did NC(=O)C1(N2CCCCC2)CCN(C(=O)c2ccc(-n3cnnn3)cc2)CC1 do in these assays?
EBV LMP1 NFkB: 64*; TWEAK-Fn14 inh: -1; TROY signal inh: -7

Results for Cc1cc(C)n(C(=O)/C(C#N)=N/Nc2cc(Cl)cc(Cl)c2)n1 ?
EBV LMP1 NFkB: 9; TWEAK-Fn14 inh: 51*; TROY signal inh: 68*

What do the screens show for `CN1CCN(C(=O)C[C@@H]2CC[C@H]3[C@H](COc4ccc(NC(=O)c5cccs5)cc4C(=O)N3C)O2)CC1`?
LGR2 antag: -7; PAX8 inh HTS: 5; EWS-Fli inh: 3

What do the screens show for `COc1ccc2cc(C(=O)/C=C/c3cc(OC)c(O)c(OC)c3)ccc2c1`?
EBV LMP1 NFkB: -5; TWEAK-Fn14 inh: 17; LGR2 antag: 12; PAX8 inh HTS: 3; TROY signal inh: 4; EWS-Fli inh: 4

How did CC(C)C(=O)N1CCN(c2ccc(NC(=O)c3ccc4c(c3)OCCO4)cc2Cl)CC1 do in these assays?
EBV LMP1 NFkB: 0; TWEAK-Fn14 inh: 82*; LGR2 antag: 85*; TROY signal inh: 61*

How did O=C(Nc1ccc(N2CCOCC2)cc1)c1ccncc1 do in these assays?
EBV LMP1 NFkB: 3; TWEAK-Fn14 inh: 9; TROY signal inh: -12

What do the screens show for `CC(=NNC(=S)N1CC2CCC(CC2)C1)c1ccccn1`?
EBV LMP1 NFkB: 33; TWEAK-Fn14 inh: -1; LGR2 antag: inconclusive; PAX8 inh HTS: -17; TROY signal inh: 21; EWS-Fli inh: 5

What do the screens show for `CO[C@@H]1CN(C)C(=O)c2ccc(NC(=O)c3ccc(-c4ccccc4)cc3)cc2OC[C@@H](C)NC[C@@H]1C`?
LGR2 antag: 0; PAX8 inh HTS: 16; EWS-Fli inh: 16

How did Cc1cc(N2CCOCC2)nc2ccc(NC(=S)NCCC(C)C)cc12 do in these assays?
EBV LMP1 NFkB: -6; TWEAK-Fn14 inh: -8; LGR2 antag: 1; PAX8 inh HTS: 8; TROY signal inh: -30; EWS-Fli inh: 0

How did O=C(O)c1cccc2c1C(=O)c1ccccc1-2 do in these assays?
EBV LMP1 NFkB: -2; TWEAK-Fn14 inh: 1; LGR2 antag: 8; PAX8 inh HTS: -3; TROY signal inh: 0; EWS-Fli inh: -8

How did CCOC(=O)C(C(=O)OCC)C(Nc1ccc(Br)cc1)c1ccccc1 (stereo not drawn) do in these assays?
EBV LMP1 NFkB: -17; TWEAK-Fn14 inh: 54*; PAX8 inh HTS: 16; TROY signal inh: 5

Results for COc1ccccc1CNC(=O)COC(=O)Cc1c(F)cccc1Cl ?
EBV LMP1 NFkB: 10; TWEAK-Fn14 inh: 3; LGR2 antag: -1; PAX8 inh HTS: 66*; TROY signal inh: 12; EWS-Fli inh: -4

What do the screens show for `COc1ccccc1C1(O)CCN(CC(=O)Nc2nc(-c3ccccc3)cs2)CC1`?
EBV LMP1 NFkB: 16; TWEAK-Fn14 inh: 55*; LGR2 antag: 36; PAX8 inh HTS: 19; TROY signal inh: 44; EWS-Fli inh: 3

How did O=C(Nc1ccc([N+](=O)[O-])cc1)C(=O)Nc1cccc(C(=O)O)c1 do in these assays?
EBV LMP1 NFkB: 90*; TWEAK-Fn14 inh: -15; LGR2 antag: 98*; PAX8 inh HTS: 101*; TROY signal inh: -29; EWS-Fli inh: 91*

What do the screens show for `COCCn1c(C)cc(C(=O)CSc2nc3ccccc3o2)c1C`?
EBV LMP1 NFkB: -14; TWEAK-Fn14 inh: -7; PAX8 inh HTS: -147; TROY signal inh: 5

How did C=CCn1c(SCc2cc(C(C)=O)ccc2OCC)nc2ccccc2c1=O do in these assays?
EBV LMP1 NFkB: 18; TWEAK-Fn14 inh: 33; PAX8 inh HTS: 30; TROY signal inh: 17; EWS-Fli inh: 54*

How did O=C(CCS(=O)(=O)c1ccccc1)Nc1nc2c(s1)COc1ccccc1-2 do in these assays?
EBV LMP1 NFkB: 0; TWEAK-Fn14 inh: 15; LGR2 antag: -6; PAX8 inh HTS: 70*; TROY signal inh: -14; EWS-Fli inh: -20

How did COCCOC(=O)N1C(=O)[C@@]2(c3cc(C#CC4(O)CCCCCC4)ccc31)[C@H](C(=O)N1CCN(c3ncccn3)CC1)[C@H]1C(=O)O[C@H](c3ccccc3)[C@H](c3ccccc3)N1[C@@H]2c1ccccc1OCCO do in these assays?
PAX8 inh HTS: -1; EWS-Fli inh: 7

Results for O=C(O/N=C\c1ccc(N2CCCCC2)c([N+](=O)[O-])c1)c1cccc(Cl)c1 ?
EBV LMP1 NFkB: 5; TWEAK-Fn14 inh: -9; TROY signal inh: 12

Results for CC1Cc2nc(SCC(=O)N3CCN(c4ccccc4)CC3)n(C)c(=O)c2S1 (stereo not drawn) ?
EBV LMP1 NFkB: 77*; TWEAK-Fn14 inh: 1; LGR2 antag: -6; PAX8 inh HTS: 26; TROY signal inh: 8; EWS-Fli inh: 16

How did O=c1c2ccccc2cnn1-c1ccc2ccccc2c1 do in these assays?
EBV LMP1 NFkB: 6; TWEAK-Fn14 inh: 55*; LGR2 antag: 36; TROY signal inh: 15

How did CN(C)S(=O)(=O)c1ccc(NC(=O)c2cc(-c3cccs3)nc3ccccc23)cc1 do in these assays?
EBV LMP1 NFkB: -6; TWEAK-Fn14 inh: 33; LGR2 antag: -7; PAX8 inh HTS: 58; TROY signal inh: 88*; EWS-Fli inh: 16

Screening data from PubChem.
